# Measurements from the OligoGym collection.
# Target: CYP2E1
# Assay: pooled miR-30 sensor sort-seq; sequence = guide strand
# Conditions: shRNA
# Note: reference of the scale not given here.
row,Sequence,sensor-assay potency score (higher = more potent)
1,TAAACTTTTCTGGATCAGGAAA,-1.37
2,TGTCCTTCCAGGTAGGTCCATT,-0.826
3,ATCATTGTAGTCAAAATGCTTG,-1.07
4,TTGAAATAGTCACTGTACTTGA,-0.183
5,TATTCTTCAATTCCAACTGGAA,-0.685
6,ATAGTCACTGTACTTGAACTTT,-0.806
7,TTGGTTGTCATACAAAACAGAG,-1.2
8,TAGTCACTGTACTTGAACTTTC,-0.787
9,TACAGCGTGAACACCGGCCCGA,-0.641
10,ATGTAGGGCATCTCTTGCCTAT,-1.01
11,TCACTGTACTTGAACTTTCCAT,-0.768
12,ATATTCTTCAATTCCAACTGGA,0.347
13,TTATTAAAAATGATTCCCCTGT,0.074
14,TTGGGGATGAGGTATCCTCTGA,-0.671
15,TTGATGGTGCTCCTTCACCCTT,-1.19
16,TTCATGGAGCTTCTCTTCGATC,-1.27
17,TTATTGTAAAGCTGGAGCCAGG,-1.09
18,TTAAACAAATACATCAGCCTTA,0.593

# Target: CYP4A11
# Assay: as above
# Conditions: shRNA
row,Sequence,sensor-assay potency score (higher = more potent)
1,TGTGCAGGTAGAGCTGAACTGC,-1.37
2,AAAGGGTCAAACACCTCTGGGT,-0.324
3,AACACAAGTCGTGCAATGGGGA,-1.18
4,TAGATGGTGTCATTCTGGTGAA,-0.837
5,TTTCTGAATCCGTTGTAGCTCC,-0.368
6,TAGCTCCTGGTCCTGTTGGAGC,-1.31
7,TTTGAGCAGCCACTGCCTGTGC,-0.428

# Target: CYP4A22
# Assay: as above
# Conditions: shRNA
row,Sequence,sensor-assay potency score (higher = more potent)
1,TGTCTGACAAGATGCTCCCATT,-1.67
2,TAGGATCCATGGGATTTCGGGT,-1.1
3,ATTTCAACACAAGTCGTGCCAT,-0.11
4,TGGCCCTCAAACATGAACGTGT,-0.767
5,TGGTCGTGTTGGAACTCCTGGA,-0.8
6,TTAATGCACATGGTGGTGTAGG,-1.01
7,TAGCTCCTGGTCGTGTTGGAAC,-1.63
8,TTGTAGCTCCTGGTCGTGTTGG,-0.703
9,TCAGTTGGATCACTTGGTCTGT,-0.279
10,TAGAGGATCCAGGAGATCCCAC,-1.33
11,TTGGTCTGTGTGCTGATGGGCC,-0.327
12,TTGTCTGACAAGATGCTCCCAT,0.46
13,TCCTTGTCTGACAAGATGCTCC,-1.35
14,AAACATGAACGTGTCCACCTCA,-0.12
15,AACACAAGTCGTGCCATGGGGA,-0.895
